According to the supplement of paper PMC12067093, “Discovery and optimisation of a covalent ligand for TRIM25 and its application to targeted protein ubiquitination” (Chemical Science, 2025):
About 21,000 targets were measured; listed, in parts, are those with the largest changes and a random draw of the rest.

Compound: Cc1cc(ccc1-c1ccccc1)C(=O)N1CCCN(CC1)C(=O)CCl [compound 10]
Assay: probe-labelled cysteine peptide fold change vs DMSO (competition) (log2 fold change); higher = less target engagement (more negative = stronger competition)
Settings: THP-1, incubation time: 4 h
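Also: competitive profiling in live THP-1 cells: cysteine peptides tagged with an iodoacetamide desthiobiotin (IA-DTB) probe, intensity after compound treatment relative to DMSO-treated cells.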

Target	probe-labelled cysteine peptide fold change (10 µM)	probe-labelled cysteine peptide fold change (50 µM)
NOTCH2_Q04721_427_GADCTEDVDECAMANSNPCEHAGK (UniProt Q04721)	0.149	0.115
NOMO3_P69849_565_ISIMHEDWCWK<|>NOMO1_Q15155_565_ISIMHEDWCWK<|>NOMO2_Q5JPE7_565_ISIMHEDWCWK (UniProt Q5JPE7+Q15155+P69849)	0.0786	0.28
NOP2_P46087_463_VLLDAPCSGTGVISK (UniProt P46087)	-0.0187	0.0458
NR2F6_P10588_316_AIALFTPDACGLSDPAHVESLQEK (UniProt P10588)	-0.711	-1.1
MYO9B_Q13459_1876_ITTCVEMLIK (UniProt Q13459)	0.0944	-0.0605
PAK2_Q13177_352_ECLQALEFLHANQVIHR (UniProt Q13177)	0.441	0.0289
PARP14_Q460N5_509_VTQHLCLK (UniProt Q460N5)	0.0914	0.48
PALD1_Q9ULE6_382_AITACAELHDLK (UniProt Q9ULE6)	-0.02	-0.092
P4HB_P07237_397_KNVFVEFYAPWCGHCK (UniProt P07237)	-0.644	-2.76
PARK7_Q99497_53_DVVICPDASLEDAK (UniProt Q99497)	-0.432	0.291
PAICS_P22234_266_SESQCR (UniProt P22234)	0.613	1.39
NSDHL_Q15738_86_FFLGDLCSR (UniProt Q15738)	-0.104	0.0788
NUMA1_Q14980_961_QFCSTQAALQAMER (UniProt Q14980)	-0.0783	-1.25
P4HTM_Q9NXG6_156_PLLFEIPGFLTDEECR (UniProt Q9NXG6)	0.372	0.492
OSTC_Q9NRP0_14_VPFLVLECPNLK (UniProt Q9NRP0)	0.025	-0.0744
NUBP1_P53384_8_MEEVPHDCPGADSAQAGR (UniProt P53384)	1.37	1.35
MYO6_Q9UM54_790_RVNHWLTCSR (UniProt Q9UM54)	0.104	0.475

Target	probe-labelled cysteine peptide fold change (10 µM)	probe-labelled cysteine peptide fold change (50 µM)
NRAS_P01111_51_KQVVIDGETCLLDILDTAGQEEYSAMRDQYMR<|>HRAS_P01112_51_KQVVIDGETCLLDILDTAGQEEYSAMRDQYMR (UniProt P01112+P01111)	-0.209	-0.642
PA2G4_Q9UQ80_85_GIAFPTSISVNNCVCHFSPLK (UniProt Q9UQ80)	0.203	-0.024
NFS1_Q9Y697_353_HHYPGCINLSFAYVEGESLLMALK (UniProt Q9Y697)	0.466	0.42
P4HB_P07237_53_YLLVEFYAPWCGHCK (UniProt P07237)	-1.15	-1.6
NT5C3B_Q969T7_73_IISEECR (UniProt Q969T7)	-0.00671	0.268
OAT_P04181_93_YFDFLSSYSAVNQGHCHPK (UniProt P04181)	0.0237	0.0378
MYO6_Q9UM54_321_MCTAMK (UniProt Q9UM54)	0.00117	-0.218
NFKB1_P19838_61_YVCEGPSHGGLPGASSEK (UniProt P19838)	0.0894	-0.824
NT5DC1_Q5TFE4_139_YYFYDNYFDLPGALLCAR (UniProt Q5TFE4)	1.21	1.46
PALD1_Q9ULE6_65_VAPVVITYNCK (UniProt Q9ULE6)	0.106	-0.15
NOL9_Q5SY16_637_TVNCLLVGAIAIPHCVLK (UniProt Q5SY16)	-0.0765	-0.381
NACC2_Q96BF6_393_NTLANSCGTGIR<|>NACC1_Q96RE7_416_NTLANSCGTGIR (UniProt Q96RE7+Q96BF6)	-0.485	0.031
NUP205_Q92621_698_CEEYPLTR (UniProt Q92621)	0.0608	-0.00172
NECTIN2_Q92692_238_ADGVTVTCK (UniProt Q92692)	-0.148	-0.394
P3H1_Q32P28_568_LDTPLYFSYSHLVCR (UniProt Q32P28)	-0.35	0.386
NIPSNAP3A_Q9UFN0_135_QESEITYLVPWCK (UniProt Q9UFN0)	0.151	0.389
NFX1_Q12986_295_STCDSENLAVINK (UniProt Q12986)	0.0638	-0.0574
